Assay results from PubChem BioAssay (NCI).
The panel holds about 83,000 compounds, 20% with a hit somewhere; the sample as a whole holds those more often.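 Assay: single dose, 48 h. Readout: percent growth (0 = no net growth; negative = cell death). Active: <10.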 A number with no mark means an inactive call. The source made the active and inactive calls.

Assays:
Assay in all cases: NCI-60 one-dose screen, 48 h (100 = growth as untreated, 0 = no growth, -100 = all killed)
Settings in all cases: 10 µM
DU-145 prostate = tested on: DU-145 prostate
K-562 leukemia = tested on: K-562 leukemia
MALME-3M melanoma = tested on: MALME-3M melanoma
MDA-MB-231 breast = tested on: MDA-MB-231 breast
RXF 393 renal = tested on: RXF 393 renal
SF-268 CNS = tested on: SF-268 CNS
SF-295 CNS = tested on: SF-295 CNS
SF-539 CNS = tested on: SF-539 CNS
UACC-257 melanoma = tested on: UACC-257 melanoma
M14 melanoma = tested on: M14 melanoma

Structure (SMILES) | growth (DU-145 prostate) | growth (K-562 leukemia) | growth (MALME-3M melanoma) [%] | growth (MDA-MB-231 breast) [%] | growth (RXF 393 renal) | growth (SF-268 CNS) [%] | growth (SF-295 CNS) | growth (SF-539 CNS) | growth (UACC-257 melanoma) [%] | growth (M14 melanoma)
CN(C)c1ccc(S(=O)(=O)O)cc1 | 110% | 104% | 103 | 105 | 103% | 91.9 | 107% | 91.2% | 107 | –
CCOc1ccccc1/C=N/Nc1nc2ccccc2o1 | 110% | 95.7% | 97.5 | 82.8 | 112% | 108 | 108% | 104% | 113 | –
COCCOCCCl | 110% | 97.5% | 112 | 118 | 119% | 101 | 102% | 106% | 104 | –
O=c1cc(-c2ccccc2)nc2cc(-c3ccco3)[nH]n12 | 115% | 42.8% | 84.2 | 98.8 | 100% | 93.8 | 110% | 81.8% | 43.8 | 77.8%
CCOC(=O)C(=O)C=P(c1ccccc1)(c1ccccc1)c1ccccc1 | 103% | 107% | 102 | 99.2 | 106% | 97.9 | 97.8% | 103% | 111 | –
Cc1ccc(C(=O)N/N=C/c2ccc3c(c2)OCO3)cc1 | 112% | 73.3% | 108 | 90.5 | 102% | 96 | 115% | 103% | 115 | –
O=C(O)COCC(=O)O | 103% | 116% | 83.6 | 106 | 102% | 92.6 | 89.7% | 104% | 87.9 | –
CC(=O)OCC1=CC2OC(=O)C3=COC(OC4OC(CO)C(O)C(O)C4O)C1C32 (configuration not stated) | 114% | 121% | 96.5 | 113 | 36.8% | 120 | 112% | 109% | 102 | –
C/C(=C\c1ccc([N+](=O)[O-])cc1)C(=O)O | 110% | 97.9% | 108 | 102 | 102% | 105 | 98.4% | 100% | 98.8 | 95.1%
CC(C)C1CCCCC1O (configuration not stated) | 113% | 164% | 117 | 99.4 | 112% | 99.5 | 111% | 101% | 101 | –
COc1cc(C(N)=O)cc(OC)c1OC | 112% | 112% | 110 | 105 | 119% | 101 | 100% | 98.9% | 102 | 107%
CCOc1ccc(/C=C/C(=O)c2ccccc2)cc1 | 95.1% | 71.5% | 108 | 114 | 53.4% | 85.6 | 111% | 105% | 97.7 | 99.7%
COc1cc(/C=N\Nc2ccccc2)ccc1OC(=O)c1ccccc1 | 55.3% | 12% | 89.5 | 86.3 | 100% | 57.5 | 50.5% | 24.4% | 81.8 | 60.2%
COc1ccc(NC(=O)CCl)cc1 | 94.6% | 93.4% | 88.6 | 81.6 | 69.7% | 73.3 | 101% | 83.5% | 60.4 | 75.1%
CCN(CC)C(=O)/C=C(/C)c1ccccc1 | 117% | 107% | 111 | 108 | 96.7% | 104 | 100% | 107% | 110 | 104%
OCc1ccc(-c2ccc(-c3ccc(CO)s3)o2)s1 | 6.59% (active) | -3.52% (active) | 78.1 | 98.8 | 57% | 73.4 | 13.6% | 43.8% | 32.5 | 87.6%
C=CC[N+](C)(C)C | 120% | 102% | 98.8 | 108 | 100% | 112 | -10.9% (active) | 98.1% | 101 | 107%
CCOc1ccc(/C=N/N=C(N)N)cc1OCC | 117% | 98.7% | 113 | 108 | 111% | 96.2 | 95.9% | 99.8% | 89.7 | 99.3%
CNS(=O)(=O)c1ccc(Cl)c(Cl)c1 | 111% | 99.5% | 111 | 98.2 | 99.7% | 96.1 | 101% | 91.7% | 124 | 98.5%
C=CC(O)CCC (configuration not stated) | 112% | 104% | 106 | 106 | 121% | 107 | 91.1% | 102% | 90.3 | 106%
CCOC(=O)C(O)C(O)C(=O)OCC (configuration not stated) | 106% | 102% | 106 | 110 | 125% | 102 | 104% | 109% | 106 | 104%
CCc1ccc(/C(C#N)=C/C=C/c2ccccc2)cc1 | 24.9% | 14.9% | 51.2 | 63.2 | 11.9% | 65.1 | 21.3% | 18.6% | 31.5 | 23.1%
COc1ccc(C2(O)CCCCC2)cc1 | 112% | 111% | 105 | 97 | 103% | 105 | 105% | 109% | 99.1 | 101%
Cc1cc(C)cc(NCCC#N)c1 | 114% | 102% | 164 | 106 | 448% | 105 | 103% | 104% | 124 | 117%
CC1(C(N)=O)CCC(C(=O)O)C1(C)C (configuration not stated) | 113% | 114% | 74.9 | 91.2 | 104% | 104 | 91.2% | 96.8% | 99.5 | 108%
CCCCCCCCCCC(C)Br (configuration not stated) | 113% | 93.2% | 104 | 113 | 103% | 113 | 94.9% | 110% | 101 | 112%
CCN1C(=O)/C(=C/C=C/N(C)c2ccccc2)SC1=S | 88.8% | 79.1% | 86.4 | 94.2 | 90.3% | 65.7 | 54.8% | 92.3% | 97.7 | 101%

Structure (SMILES) | growth (DU-145 prostate) | growth (K-562 leukemia) | growth (MALME-3M melanoma) [%] | growth (MDA-MB-231 breast) [%] | growth (RXF 393 renal) | growth (SF-268 CNS) [%] | growth (SF-295 CNS) | growth (SF-539 CNS) | growth (UACC-257 melanoma) [%] | growth (M14 melanoma)
c1ccc2c(N3CCCCC3)ncnc2c1 | 112% | 94.3% | 142 | 96.5 | 105% | 102 | 109% | 85.3% | 90.2 | 100%
S=c1sc2ccccc2n1CN1CCCCC1 | 99.8% | 124% | 86.6 | 98.4 | 110% | 92.5 | 102% | 105% | 104 | 100%
c1ncc2[nH]cnc2n1 | 96.6% | 102% | 126 | 111 | 112% | 104 | 116% | 98.3% | 87.1 | 97.9%
Cc1ccc(C(O)C2CC2)cc1 (configuration not stated) | 113% | 98.6% | 101 | 105 | 102% | 108 | 97% | 96.7% | 89.5 | 109%
Cc1cc(C(C)(C)C)cc(C)c1Br | 121% | 111% | 135 | 108 | 113% | 102 | 103% | 94.9% | 105 | 98.5%
Cc1c(C(=O)O)c(=O)n(-c2ccccc2)n1C | 118% | 108% | 163 | 118 | 119% | 119 | 91.4% | 119% | 93.8 | 104%
O=[N+]([O-])c1ccc(/C=C/C=C/c2ccccc2)c(Cl)c1 | 109% | 91.8% | 116 | 89.6 | 103% | 111 | 98.7% | 99% | 95.1 | 106%
CN(C)Cc1cc(C(C)(C)CC(C)(C)C)ccc1O | 126% | 108% | 100 | 96.9 | 138% | 106 | 95.6% | 90.8% | 112 | 98%
C[N+](C)(C)C(=O)c1ccccc1 | 114% | 117% | 117 | 97.5 | 114% | 98.2 | 114% | 98.9% | 109 | 95.2%
CC(=O)N(C)c1ccc([N+](=O)[O-])cc1 | 122% | 111% | 144 | 102 | 102% | 116 | 107% | 106% | 110 | 108%
C=CC(=O)OCCCCCCCC | 102% | 103% | 108 | 109 | 120% | 102 | 104% | 99.5% | 96.7 | 104%
COC(=O)c1ccccc1Br | 102% | 111% | 98.5 | 112 | 110% | 101 | 95.1% | 102% | 114 | 88.9%
CC(=O)Nc1ccc(NC(C)=O)c2c1C(=O)c1ccccc1C2=O | 96% | 91.4% | 86.1 | 59.7 | 108% | 95.9 | 99.8% | 92.3% | 110 | 101%
CC(C)=NNC(N)=S | 88.3% | 48.2% | 78.4 | 83.8 | 93.1% | 90.7 | 85.4% | 108% | 77.9 | 65.2%
NCCC(=O)c1ccc(Cl)cc1 | 108% | 98.1% | 109 | 110 | 114% | 100 | 105% | 104% | 101 | 102%
N#Cc1ccc(NC(=O)Nc2cccc(C#N)c2)cc1 | 116% | 46.1% | 121 | 92.1 | 99.3% | 112 | 89.3% | 93.9% | 89.2 | 98.1%
O=S(=O)(O)CC(O)CN1CCN(CCO)CC1 (configuration not stated) | 111% | 97.4% | 114 | 119 | 105% | 109 | 119% | 111% | 97.8 | 105%
Cc1ccc(/C(C#N)=C/c2ccc3c(c2)OCO3)cc1 | 98.1% | 32.4% | 84.3 | 73.3 | 75.3% | 87.7 | 110% | 91.1% | 87.1 | 75.2%
O=c1[nH]n(-c2ccccc2)c(=O)cc1Cl | 116% | 103% | 99.9 | 97.2 | 113% | 101 | 114% | 97.7% | 97.1 | 106%
COc1cccc(/C=N/NC(=S)NC2CC3CCC2C3)c1O (configuration not stated) | 56.6% | 39.3% | 35.9 | 55.4 | 51.5% | 63.3 | 15.9% | 69.8% | 73.6 | 55.7%
CC1(C)OC(=O)C(c2ccsc2)C(=O)O1 | 107% | 107% | 112 | 111 | 107% | 99.6 | 108% | 98.9% | 104 | 106%
O=C(O)C(O)c1ccccc1 (configuration not stated) | 106% | 111% | 99.9 | 107 | 102% | 98.8 | 107% | 94% | 102 | 97.8%
Nc1nc(N)c(N=Nc2ccc(C(=O)O)cc2)c(N)n1 | 111% | 108% | 106 | 107 | 113% | 107 | 104% | 101% | 30.9 | 98.4%
CCOc1ccc(Br)cc1/C=N\N=C\c1cc(Br)ccc1OCC | 102% | 95.3% | 105 | 108 | 145% | 97.6 | 100% | 101% | 92.7 | 98.6%
Cc1cccc(C(=O)N(C(C)C)C(C)C)c1 | 103% | 104% | 95.5 | 109 | 107% | 99 | 90.4% | 96.3% | 87.3 | 96.1%
COC(=O)/C=C\C(=O)OC | 120% | 107% | 139 | 104 | 110% | 113 | 114% | 103% | 106 | 107%
O=c1cc(-c2ccccc2)[nH]c2c1CCCC2 | 21.2% | 23.2% | 31.6 | 33.8 | -21.7% (active) | 57.3 | 18.1% | 3.77% (active) | 46.9 | 8.23% (active)
